Source: PubChem BioAssay
Rows were chosen to be rich in hits. Some 17% of all compounds tested hit in one or more screens of this group.
TDP1 cell noCPT – qHTS for Inhibitors of human tyrosyl-DNA phosphodiesterase 1 (TDP1): qHTS in cells in absence of CPT; DT40 Tdp1-/- hTDP1 cells, no CPT, ATP luminescence, 48 h; Potency, µM (titrated, usually from 46.2 µM), usual class: inhibitors; actives 15% (n = 420,000); AID 686978, 2013; note: nearly all actives have a fitted effect of over 55% in size
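A cellular qHTS used chicken DT40 cells lacking endogenous Tdp1 but carrying stably transfected human TDP1. Compounds were applied without camptothecin, and cell growth kinetics were judged by ATP-dependent luminescence after ≥48 hr.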
HepG2 tox – HepG2 cytotoxicity, counter-screen for TGF-b inhibitors; HepG2 CAGA-GFP viability, ATP luminescence, 18 h; Potency, µM (doses to about 46.1 µM), most hits filed as cytotoxic; actives 0.76% (n = 410,000); AID 588856
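HepG2 CAGA-GFP cells (1000/well, DMEM with 1% FBS) received compound, then TGF-beta at 500 pg/mL final, and were incubated 18 hours at 37 degrees C. Viability was read by CellTiter-Glo luminescence. Media-only wells were set as complete cell-killing and DMSO as no toxicity.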
TGFb inhibitor – blocks TGF-b signaling; actives 1.2% (n = 410,000); AID 588855; Potency, µM (top dose mostly 46.1 µM), hits mostly inhibitors; HepG2 CAGA-GFP TGF-b/SMAD3 reporter, GFP fluorescence, 18 h; TGF-beta stimulated, 500 pg/mL final; note: nearly all actives have a fitted effect of over 65% in size
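Per well, imaged GFP fluorescence of HEPG2 CAGA-GFP cells gives the signal; cells get compound, then TGF-beta (500 pg/mL final), 18 h at 37 degrees C; %Activity versus -TGF-beta and +DMSO controls.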
HT1080 IDH1KD tx – toxicity to HT-1080 IDH1 knockdown cells (counter line). HT-1080 IDH1 knockdown viability, ATP luminescence, 48 h. Potency, µM (top dose mostly 46.1 µM), actives largely listed as cytotoxic. actives 2% (n = 360,000). AID 686971
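In this qHTS, HT-1080 cells depleted of IDH1 are exposed for 48 h at 37 °C to compound titrations. Toxicity is scored from CellTiter-Glo luminescence, with DMSO as full viability and medium alone as none.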
DT40 TDP1 CPT – growth inhibition of DT40 Tdp1-/-;hTDP1 cells with camptothecin (screen for TDP1 inhibitors); chicken DT40 Tdp1-/-;hTDP1 cells + 20 nM CPT, ATP luminescence, 48 h; Potency, µM (doses to about 46.2 µM), hits mostly inhibitors; actives 12% (n = 420,000); AID 686979; note: nearly all actives have a fitted effect of over 55% in size
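Cell growth measured by CellTiter-Glo luminescence after a minimum 48 h, 37 C compound exposure with 20 nM CPT in Tdp1-knockout DT40 cells stably expressing hTDP1, seeded 400/well; qHTS titration format.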
HT1080NT lethal – kills 2HG-producing HT-1080-NT fibrosarcoma cells; HT-1080-NT fibrosarcoma viability, CellTiter-Glo ATP luminescence, 48 h; actives 1.6% (n = 360,000); Potency, µM (top dose mostly 46.1 µM), actives largely listed as cytotoxic; AID 686970;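 note: NT is the 2HG producing partner of a matched IDH1 knockdown line; nearly all actives have a fitted effect of over 55% in size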
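Toxicity toward the 2HG-producing NT line was scored as %Activity, normalised to DMSO and no-cell wells, from CellTiter-Glo luminescence after 48 hours' treatment.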
A number is an active result; i = inactive; ? = inconclusive; nt = no result given; ! = a repeat was not active. Calls come from the whole dose curve; as a rule, active = well fitted curve in the direction sought with a large enough effect; inconclusive = small, poorly fitted or top-dose-only effect, or another doubt; inactive = no such curve, though single readings can be large; an effect the other way counts as inactive or inconclusive.

SMILES | TDP1 cell noCPT | HepG2 tox | TGFb inhibitor | HT1080 IDH1KD tx | DT40 TDP1 CPT | HT1080NT lethal
CN(C)S(=O)(=O)c1ccc2c(c1)nc(CCC(=O)NCC(=O)Nc1ccc(F)c(F)c1F)n2C | ? | i | i | i | i | i
CCn1c(O)c(N=NC(=O)c2ccc(CSc3nncn3C)cc2)c2ccccc21 | 14.6µM | i | i | i | ? | i
Cc1ccc(S(=O)(=O)N2CCC(C(=O)Nc3ccc(C)c(Cl)c3)CC2)cc1 | ? | i | ? | nt | ? | nt
CCN(C1CCCCC1)S(=O)(=O)CCNC(=O)c1ccc2c(c1)OCO2 | ? | i | i | i | 23µM | i
COC(=O)c1ccccc1NC(=O)NC1CCC(C)CC1 (configuration not stated) | 18µM | i | i | i | i | i
O=C1C(C2=C(O)c3ccccc3C2=O)=Nc2ccccc21 | 15µM | 11µM | i | ? | 10µM | i
COC(=O)[C@@]1(Sc2ccc(C)cc2)CC(=O)N[C@@H]1c1ccco1 | i | nt | nt | i | i | i
CC(NCCC1(Cc2ccccc2Cl)CCOC(C)(C)C1)c1cccs1 (configuration not stated) | 20.6µM | i | ? | ? | 23.1µM | i
O=C(/C=C/c1ccc(O)cc1)c1ccc(NC2=C(N3CCCCC3)C(=O)c3ccccc3C2=O)cc1 | 1.6µM | i | 6.3µM | ? | 1.3µM | i
CCCC1(c2ccccc2)NC(=O)N(CC(=O)Nc2sc(-c3ccccc3)cc2C(=O)OCC)C1=O (configuration not stated) | ? | i | i | 11.6µM | ? | 16.4µM
Cc1cc(NC(=O)c2ccc(Cl)cc2)cc(C)c1OCC(=O)N1CCOCC1 | i | i | i | i | i | i
CCn1cc(C(=O)O)c(=O)c2cc(F)c(N/N=C/c3ccccc3[N+](=O)[O-])cc21 | 16.4µM | i | i | i | 4.11µM | i
COc1ccc(C(=O)N2CCC3(CCCN(Cc4ccncc4)C3)CC2)cc1 | ? | nt | nt | nt | i | nt
COC(=O)c1ccccc1NC(=S)N(Cc1ccc2c(c1)OCO2)Cc1cc2cc(C)ccc2[nH]c1=O | ? | i | ? | i | 20.6µM | i
Cc1cccc(NC(=O)c2sc(Cl)nc2C)c1C | i | i | i | i | i | i
O=C(/C=C/c1ccccc1)N1CCOCC1 | i | i | i | i | i | i
COc1ccc(CCC(C)NC(=O)Cc2ccc(OC)c(OC)c2)c(OC)c1 (configuration not stated) | 18µM | i | i | i | ? | i
O=c1c2cn[nH]c2nc(SCc2c(F)cccc2F)n1-c1ccc(Cl)cc1 | ? | i | 16µM! | ? | ? | i
CC1=NN(c2nc(N)nc(/C(C#N)=C/c3ccc([N+](=O)[O-])o3)n2)C(C)(C)C1 | 0.461µM | i | ? | ? | 0.581µM | i
O=C(C1CCN(S(=O)(=O)c2cccnc2)CC1)N1CCCCC1 | i | i | i | i | i | i
Cc1nc(-n2[nH]c3c(c2=O)CCCC3)[nH]c(=O)c1Cc1ccccc1 | 3.26µM | i | i | ? | 2.91µM | ?
Nc1nc(N)c(-c2cccc(C(F)(F)F)c2)c(Cc2cccc(C(F)(F)F)c2)n1 | 1.3µM | 8.91µM | ? | 4.61µM | 2.91µM | ?
CN1CCCC(C)(C(=O)Nc2cccc(Oc3ccccc3)c2)C1 (configuration not stated) | ? | i | ? | i | ? | i
CC(O)(c1ccc(F)c(F)c1)c1nc(-c2cccc3cccnc23)cs1 (configuration not stated) | i | i | i | i | ? | ?
CCCCCn1nnnc1C1(C)CCC(=O)N1Cc1ccco1 (configuration not stated) | i | nt | nt | i | ? | i
SMILES | TDP1 cell noCPT | HepG2 tox | TGFb inhibitor | HT1080 IDH1KD tx | DT40 TDP1 CPT | HT1080NT lethal
CCN(Cc1nc2ccccc2c(=O)[nH]1)C(=O)c1cccc(S(=O)(=O)N2CCc3ccccc32)c1 | 16µM | i | ? | i | ? | i
Clc1ccccc1CNc1ncnc2c1nc1n2CCCC1 | ? | i | ? | nt | ? | nt
Cc1nc2ccccc2n1CCc1nc2c3ccccc3nc(SCC(=O)Nc3ccc(C(C)C)cc3)n2n1 | 9.2µM | i | i | nt | 11.6µM | nt
CC(C)C[C@H]1CNC(=S)N1C[C@H]1CCCN1C[C@H](CC(C)C)N1C[C@H](CC(C)C)N(CCc2ccccc2)C1=S | 26µM | i | ? | ? | ? | i
CCOC(=O)C1CCN(C(=O)C2CCN(c3nc4ccc(OC)cc4s3)CC2)CC1 | 16µM | i | i | i | 13µM | i
COc1ccc(-c2noc(CN(C)C(=O)c3ccoc3C)n2)cc1 | 16µM | i | i | i | ? | i
CCOc1ccc(N(CC(=O)NC2CCCCC2)C(=O)Cn2nnc(-c3ccc(C)o3)n2)cc1 | ? | i | i | i | ? | i
Cc1ccc(C(c2sc3nc(-c4ccco4)nn3c2O)N2CCCC2)cc1 (configuration not stated) | i | i | i | nt | i | nt
COc1ccc(Nc2cc(C)c3ccccc3n2)cc1 | ? | i | ? | i | i | i
Cc1cccc(C)c1NC(=O)CSc1ncnc2[nH]ncc12 | i | i | i | i | i | i
CCOc1ccc(CNC(=O)Cn2ccc3cc(S(=O)(=O)N4CCCCC4)ccc32)cc1 | ? | i | i | nt | ? | nt
OC(COc1ccccc1)CN1CCOCC1 (configuration not stated) | i | i | ? | i | i | i
COc1ccc2c(CNCCc3ccco3)c(C(=O)O)n(Cc3ccc(C)cc3)c2c1 | ? | i | i | nt | i | nt
O=C(Nc1cccc(S(=O)(=O)c2cccc(NC(=O)C3CC3)c2)c1)C1CC1 | 21µM | i | i | ? | 21µM | ?
Cn1nnc2c(NCCc3ccccc3)ncnc21 | i | i | i | nt | i | nt
Clc1nc(NCc2ccco2)c2ccccc2n1 | 7.1µM | i | i | nt | ? | nt
